Measurements taken from ChEMBL document CHEMBL3988442, “University of Dundee, Small-Polar-MMV Screening Library” (2021).

Experiments:
[1] = molecular target: T1, Aspartate--tRNA(Asp/Asn) ligase (Mycobacterium tuberculosis (strain ATCC 25618 / H37Rv)) (UniProt P9WFW3); experiment: Assay for Asp RNA synthetase-1 from Mycobacterium tuberculosis; format: functional; parameters: scale not given: direction of the effect not stated beside the values; conditions: 30 µM; also: in the data most compounds retested in dose-response had high values
T1 sequence (whole entry): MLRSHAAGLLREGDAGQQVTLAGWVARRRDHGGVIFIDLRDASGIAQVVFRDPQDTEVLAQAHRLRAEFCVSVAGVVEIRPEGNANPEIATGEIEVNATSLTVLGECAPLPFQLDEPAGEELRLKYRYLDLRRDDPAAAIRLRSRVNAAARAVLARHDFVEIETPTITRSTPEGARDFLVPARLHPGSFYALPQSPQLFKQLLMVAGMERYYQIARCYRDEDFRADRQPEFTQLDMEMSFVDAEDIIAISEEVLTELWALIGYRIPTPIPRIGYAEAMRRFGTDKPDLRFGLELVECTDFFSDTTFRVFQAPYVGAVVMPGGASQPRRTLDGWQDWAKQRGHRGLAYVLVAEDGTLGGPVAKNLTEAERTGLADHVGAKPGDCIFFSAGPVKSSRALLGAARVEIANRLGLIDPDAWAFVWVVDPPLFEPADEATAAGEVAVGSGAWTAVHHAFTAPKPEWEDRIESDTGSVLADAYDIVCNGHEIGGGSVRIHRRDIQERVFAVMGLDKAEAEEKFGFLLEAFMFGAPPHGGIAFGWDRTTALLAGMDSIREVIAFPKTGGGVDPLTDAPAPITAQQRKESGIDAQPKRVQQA

[2] = molecular target: Shiga toxin 2 (Escherichia coli O157:H7) (UniProt P09385+P09386); experiment: E. coli 0.157:H7 Shiga Toxin SOP - stx2 screening assay; format: functional; parameters: scale not given: direction of the effect not stated beside the values; conditions: 30 µM

SMILES: O=C(c1ccc2c(c1)OCO2)N1CCCC(n2cccn2)C1 (centres undefined)
- Percent Effect [1]: 4.23%
- Percent Effect [2]: 23.2%

SMILES: O=C(c1csc(Br)c1)N1CCCC(n2ccnc2)C1 (centres undefined)
- Percent Effect [1]: -1.27%
- Percent Effect [2]: -53.5%

SMILES: O=C(Nc1cccc(CNCc2cccs2)c1)C1CCCC1
- Percent Effect [1]: 1.74%
- Percent Effect [2]: 13%

SMILES: CCCOc1cc(C)ccc1NC(=O)NCCC(=O)N(C)C
- Percent Effect [1]: 2.21%
- Percent Effect [2]: -4.42%

SMILES: O=C(NCCOc1ccc2c(c1)OCO2)C1CC(=O)N(CC2CC2)C1 (centres undefined)
- Percent Effect [1]: 4.55%
- Percent Effect [2]: 24.2%

SMILES: Cc1cccc(C(=O)NC2CCN(c3cnn(C)c3)C2=O)n1 (centres undefined)
- Percent Effect [1]: 2.04%
- Percent Effect [2]: -29.9%

SMILES: CC(C)Nc1ncnc2c1CCN(C(=O)c1ccncc1F)CC2
- Percent Effect [1]: -1.6%
- Percent Effect [2]: -6.39%

SMILES: CCC(=O)N1CCC(Cc2ccccc2-c2ccccc2)(C(N)=O)C1 (centres undefined)
- Percent Effect [1]: -7.87%
- Percent Effect [2]: 6.14%

SMILES: CCN1CC2(CC1=O)CN(Cc1cccs1)CCN(C(=O)C(C)C)C2 (centres undefined)
- Percent Effect [1]: -0.746%
- Percent Effect [2]: 0.818%

SMILES: Cc1nc(CN2CCCC(CCNS(C)(=O)=O)C2)c[nH]1 (centres undefined)
- Percent Effect [1]: -4.89%
- Percent Effect [2]: 13%

SMILES: Cc1cc(CN2CCCC2c2noc(C3CC3)n2)c2ccccc2n1 (centres undefined)
- Percent Effect [1]: 2.68%
- Percent Effect [2]: 9.51%

SMILES: Cc1ccc(CN2CCCC3(CCN(S(C)(=O)=O)C3)C2)o1 (centres undefined)
- Percent Effect [1]: 5.01%
- Percent Effect [2]: 3.27%

SMILES: CN1CC(=O)N(c2ccsc2)CC12CCN(S(C)(=O)=O)C2 (centres undefined)
- Percent Effect [1]: -0.605%
- Percent Effect [2]: 0.893%

SMILES: CCn1cc(NC(=O)NCC(c2cccc(F)c2)N(C)C)cn1 (centres undefined)
- Percent Effect [1]: -4.28%
- Percent Effect [2]: 21.4%

SMILES: Cc1ccc(CCC(=O)N2CCCC(n3cncn3)C2)c(C)c1 (centres undefined)
- Percent Effect [1]: -4.98%
- Percent Effect [2]: 10.1%

SMILES: Cc1nc(C2CCCN2CC(=O)NCCc2ccsc2)no1 (centres undefined)
- Percent Effect [1]: 1.22%
- Percent Effect [2]: -9.77%

SMILES: COc1cccc2c1ccn2CCC(=O)N1CCCC(C(=O)O)C1 (centres undefined)
- Percent Effect [1]: 6.53%
- Percent Effect [2]: -30.4%

SMILES: CCOC(CC)C(=O)NCCC(=O)N1CCN(c2ncccn2)CC1 (centres undefined)
- Percent Effect [1]: 1.17%
- Percent Effect [2]: -0.0687%

SMILES: COc1ccc(C(=O)NS(=O)(=O)c2ccc(C#N)cc2C(F)(F)F)cc1
- Percent Effect [1]: -0.26%
- Percent Effect [2]: 8.91%

SMILES: O=C(CN(Cc1ccccc1)CC1CCOCC1)NC(=O)NC1CC1
- Percent Effect [1]: 0.182%
- Percent Effect [2]: -31.8%

SMILES: Cc1n[nH]cc1CNc1ccc2c(c1)CN(C(=O)OC(C)(C)C)CC2
- Percent Effect [1]: 2.29%
- Percent Effect [2]: -13.2%

SMILES: COc1ccccc1OCc1cc(C(=O)N2CC=CC2C(C)C)n[nH]1 (centres undefined)
- Percent Effect [1]: -0.752%
- Percent Effect [2]: 15.8%

SMILES: Cc1csc(N2CCN(C(=O)Cc3ccsc3)CC2)n1
- Percent Effect [1]: 6.55%
- Percent Effect [2]: -7.04%

SMILES: COc1cc(C(C)=O)ccc1OCC(=O)N(C)Cc1cnn(C)c1
- Percent Effect [1]: -4.92%
- Percent Effect [2]: 0.928%

SMILES: CCc1cc(NCc2ccccc2CN2CCCC2)n2ncnc2n1
- Percent Effect [1]: 7.58%
- Percent Effect [2]: -25.4%

SMILES: CCc1nc(CN2CCCC(NCc3nnc(C4CC4)o3)C2)no1 (centres undefined)
- Percent Effect [1]: -2.05%
- Percent Effect [2]: 17.9%

SMILES: CC(C)c1n[nH]c(C2CN(C(=O)c3csnn3)CCO2)n1 (centres undefined)
- Percent Effect [1]: -5.03%
- Percent Effect [2]: -13.5%

SMILES: O=C(C(CNCc1ccsc1)c1ccccc1)N1CCOCC1 (centres undefined)
- Percent Effect [1]: 4.13%
- Percent Effect [2]: -22.6%

SMILES: CCOc1ccccc1Nc1nc2c(C)nn(C)c2c(=O)n1C
- Percent Effect [1]: 1.66%
- Percent Effect [2]: -24.7%

SMILES: CC(C)N(C)Cc1nnc2n1CCN(Cc1ccncc1)CC2
- Percent Effect [1]: 3.87%
- Percent Effect [2]: 1.49%

SMILES: Cn1cc(CN2CCOCC3(C2)CN(c2ccccc2)C(=O)CO3)cn1 (centres undefined)
- Percent Effect [1]: 5.42%
- Percent Effect [2]: 4.18%

SMILES: O=C(NCCO)Nc1cccc(Cl)c1SC(F)F
- Percent Effect [1]: 0.334%
- Percent Effect [2]: -19.7%

SMILES: Cc1nc(C)n(CC2CCCN2CC(=O)Nc2cc(C(C)C)no2)n1 (centres undefined)
- Percent Effect [1]: 3.17%
- Percent Effect [2]: 27.8%

SMILES: O=C(c1cccnc1)N1CCc2ncnc(C3CCOC3)c2CC1 (centres undefined)
- Percent Effect [1]: -5.37%
- Percent Effect [2]: -9.92%

SMILES: Cc1nc(C)n(CC2CCCN2Cc2nc3ccccc3n2C)n1 (centres undefined)
- Percent Effect [1]: -7.69%
- Percent Effect [2]: 5.05%

SMILES: CCCc1nc(CN2CCN(Cc3noc(CCC)n3)CC2)no1
- Percent Effect [1]: -5.2%
- Percent Effect [2]: -39.2%

SMILES: CC(C1CC1)N(C(=O)NCCCn1nc2ccccn2c1=O)C1CC1 (centres undefined)
- Percent Effect [1]: 1.26%
- Percent Effect [2]: -15.6%

SMILES: CC(C)NC(=O)CC1COC2(CCN(Cc3cccs3)CC2)C1 (centres undefined)
- Percent Effect [1]: -0.0228%
- Percent Effect [2]: -27.2%

SMILES: CCN(C)c1ncnc2c1CCN(Cc1csc(C)n1)CC2
- Percent Effect [1]: -3.19%
- Percent Effect [2]: -3.16%

SMILES: c1ccc(Cn2ccnc2CN2CCCC2c2noc(C3CC3)n2)cc1 (centres undefined)
- Percent Effect [1]: 6.6%
- Percent Effect [2]: -32.8%

SMILES: CCCOc1cccc(CNC(=O)CN2CCN(C)CC2C)c1 (centres undefined)
- Percent Effect [1]: 2.62%
- Percent Effect [2]: -7.72%

SMILES: Cc1cccc(N2CCC(NC(=O)CCCc3cccs3)CC2)n1
- Percent Effect [1]: 8.77%
- Percent Effect [2]: -2%

SMILES: CC(NC(=O)Cn1cccn1)c1ccc2c(c1)OCCCO2 (centres undefined)
- Percent Effect [1]: -2.88%
- Percent Effect [2]: -69%

SMILES: COc1cccc(CNc2c(C)cnc3c2c(=O)n(C)c(=O)n3C)c1
- Percent Effect [1]: -3.02%
- Percent Effect [2]: -31.1%

SMILES: CC(=O)N1CCCN(CC(C)(O)c2cccc(C(F)(F)F)c2)CC1 (centres undefined)
- Percent Effect [1]: 0.301%
- Percent Effect [2]: -32.4%

SMILES: O=C(NCCOc1ccc(Cl)cc1)N1CCS(=O)(=O)CC1
- Percent Effect [1]: -4.21%
- Percent Effect [2]: 5.32%

SMILES: COc1c(C2CCCN2C(=O)c2cccc(C(N)=O)c2)c(C)nn1C (centres undefined)
- Percent Effect [1]: 0.375%
- Percent Effect [2]: 18%
